Several values for one entry are separate records, joined by “and”; a condition that tells them apart may be missing. Equal values may be shown once. Some compounds were tested as several samples or in several runs, with calls that do not always agree. Activity calls are given as the source filed them. Rule for the calls: active = hit-call score of the fitted dose curve at least 0.9, where 1 is the maximum; inactive = score below 0.9.

From PubChem BioAssay (EPA / NIEHS) come the findings set out here.

Read-out in the assay: TIMP metallopeptidase inhibitor 2 (TIMP2), TIMP2 (gene 7077)
The assay is described as follows: BSK_KF3CT_TIMP2: BioMAP Diversity Plus: KF3CT Assay for TIMP metallopeptidase inhibitor 2 (TIMP2) Biomarker Activity (AID 2283071). The note with it: primary human keratinocytes with fibroblasts; actives raise or lower the signal. How it is done: BSK_KF3CT is a cell-based, multiplexed-readout assay that uses keratinocytes and foreskin fibroblasts, a human skin primary cell co-culture, with measurements taken at 24 hours after chemical dosing in a 96-well plate.BSK_KF3CT_TIMP2 is an assay component measured in the BSK_KF3CT assay. It measures TIMP-2 antibody related to regulation of gene expression using ELISA technology.Data from the assay component BSK_KF3CT_TIMP2 was analyzed into 1 assay endpoint. This assay endpoint, BSK_KF3CT_TIMP2, was analyzed with bidirectional fitting relative to DMSO as the negative control and baseline of activity. Using a type of binding reporter, gain or loss-of-signal activity can be used to understand changes in the signaling as they relate to the gene TIMP2. Furthermore, this assay endpoint can be referred to as a primary readout, because this assay has produced multiple assay endpoints where this one serves a signaling function. To generalize the intended target to other relatable targets, this assay endpoint is annotated to the protease inhibitor intended target family, where the subfamily is metalloproteinase inhibitor.
The levels of cell surface (or secreted, indicated by the prefix "s") biomarker endpoints were measured by ELISA. Overt cytotoxicity to cells in confluent adherent cultures (all systems other than the BT system) was assessed by measuring total protein levels using sulforhodamine B (SRB) staining in parallel cultures at the time of biomarker measurements, indicated as SRB endpoints. For proliferation assays for adherent cell types, individual cell types are cultured at sub-confluence and relative cell numbers quantified by SRB staining at time points optimized for each system (48 h: 3C and CASM3C systems; 72 h: BT and HDF3CGF systems; 96 h: SAg system). SRB was performed by staining cells with 0.1% SRB after fixation with 10% TCA and reading wells at 560 nm.Viability and proliferation of PBMC (T cells) was quantified by Alamar Blue reduction for the SAg and BT systems. For PBMC viability (referred to as PBMC Cytotoxicity within the assay endpoint names), cells were plated (75,000/well in a 96-well plate) and then chemical samples added for 1 h before addition of activators, SEB and TSST-1 (20 ng/mL final concentration each). Cells were incubated for 90 h. Then, Alamar Blue (20 uL/well) (Invitrogen, Cat DAL1100) was added for 6 h, and the plates were read with a fluorescence microplate reader at 546/580 nm (excitation/emission). For PBMC proliferation, cells were plated and activated as above but incubated for only 16 h prior to addition of Alamar Blue. Plates were read after 6 h.
Take `CC1(c2ccc(Oc3ccccc3)cc2)OC(=O)N(Nc2ccccc2)C1=O` (stereo not given): the outcome was inactive.
Regarding `CCC(C)(NC(=O)c1cc(Cl)c(C)c(Cl)c1)C(=O)CCl` (stereo not given), the AC50 (commonly the concentration giving half of the maximal activity seen) is 16.6 µM (active).
As to `CN1CSC(=S)N(C)C1`, the outcome was inactive.
As to `CCN(CC)C(=O)SCc1ccc(Cl)cc1`, the outcome was inactive.
As to `O=C(Nc1ccccc1)Nc1cnns1`, the outcome was inactive.
With `CCOC1Oc2ccc(OS(C)(=O)=O)cc2C1(C)C` (stereo not given), the result was inactive.
On to `O=S(=O)(O)C(F)(F)C(F)(F)C(F)(F)C(F)(F)C(F)(F)C(F)(F)C(F)(F)C(F)(F)F`, for which the AC50 was 33.9 µM (active) and 35.3 µM (active); the result was inactive.
Consider `O=[N+]([O-])c1c(Cl)c(Cl)c(Cl)c(Cl)c1Cl`, for which the AC50 is 29.9 µM (active).
For `CNC(=O)Oc1ccccc1OC(C)C`, the outcome was inactive.
With `CCC(C)Nc1c([N+](=O)[O-])cc(C(C)(C)C)cc1[N+](=O)[O-]` (stereo not given), the result was inactive.
For `COC(=O)c1ccccc1CS(=O)(=O)NC(=O)Nc1nc(OC)cc(OC)n1`, the outcome was inactive.
`CCc1ccc(C(=O)NN(C(=O)c2cc(C)cc(C)c2)C(C)(C)C)cc1`: the outcome was inactive.
Turning to `O=C(O)COc1ccc(Cl)cc1Cl`, the outcome was inactive.
Same read-out and setting: in the case of `N#CN` it was “inactive”.
As to `CC(C)(C)C(O)/C(=C\c1ccc(Cl)cc1Cl)n1cncn1` (stereo not given), the AC50 was 33.2 µM (active).
`Clc1ccccc1-c1nnc(-c2ccccc2Cl)nn1`: the result was inactive.
In the case of `CCCN(CCC)c1c([N+](=O)[O-])cc(C(F)(F)F)cc1[N+](=O)[O-]`, the outcome was inactive.
Still for that read-out and setting: as for `CC1(C)C(C=C(Cl)Cl)C1C(=O)OC(C#N)c1ccc(F)c(Oc2ccccc2)c1` (stereo not given), the entry is “inactive”; as for `COP(=O)(OC)OC=C(Cl)Cl`, “inactive”; as for `Cc1cc(C)nc(NC(=O)NS(=O)(=O)c2ccccc2C(=O)OC2COC2)n1`, “inactive”.
Turning to `Cc1[nH]c(=O)n(C(C)(C)C)c(=O)c1Cl`, the outcome was inactive.
Take `CCOCN(C(=O)CCl)c1c(C)cccc1CC`: the result was inactive.
Turning to `ClC1C(Cl)C(Cl)C(Cl)C(Cl)C1Cl` (stereo not given), the AC50 is 20 µM (active) and the outcome was inactive.
In the case of `C#CCN1C(=O)COc2cc(F)c(N3C(=O)C4=C(CCCC4)C3=O)cc21`, the result was inactive.
For `COc1nn(CSP(=S)(OC)OC)c(=O)s1`, the outcome was inactive.
In the case of `CC(C)(C)C(O)C(Oc1ccc(Cl)cc1)n1cncn1` (stereo not given), the outcome was inactive.
With `COP(=S)(OC)Oc1ccc([N+](=O)[O-])cc1`, the AC50 is 34.6 µM (active).
As for `CCS(=O)(=O)c1cccnc1S(=O)(=O)NC(=O)Nc1nc(OC)cc(OC)n1`, the outcome was inactive.
The same measure, in the same setting: in the case of `CC(C)OC(=O)Nc1cccc(Cl)c1` it was “inactive”; in that of `COC(=O)c1ccccc1S(=O)(=O)NC(=O)Nc1nc(C)nc(OC)n1`, “inactive”; in that of `OCCOc1ccccc1`, “inactive”.
With `[2H]C1([2H])[n+]2ccccc2-c2cccc[n+]2C1([2H])[2H]`, the outcome was inactive.
With `O=C(O)CCCOc1ccc(Cl)cc1Cl`, the outcome was inactive.
With `CCCN(CCOc1c(Cl)cc(Cl)cc1Cl)C(=O)n1ccnc1`, the outcome was inactive.
Consider `CCC(C)(C)C(=O)OC1=C(c2ccc(Cl)cc2Cl)C(=O)OC12CCCCC2`, for which the AC50 is 28 µM (active).
As to `COC(=O)c1ccccc1S(=O)(=O)NC(=O)N(C)c1nc(C)nc(OC)n1`, the result was inactive.
As for `CNC(=O)CSP(=S)(OC)OC`, the result was inactive.
Regarding `Oc1cc(Cl)ccc1Oc1ccc(Cl)cc1Cl`, the concentration at half-maximal activity (AC50) was 30 µM (active) and 29.7 µM (active) and 20 µM (active).
